Experimental data published in ChEMBL document CHEMBL3988442, “University of Dundee, Small-Polar-MMV Screening Library” (2021).
Out of some 53,000 compounds screened, about 900 (1.7%) showed an effect of 50% or more. Only a selection was taken, and strong results are over-represented in it overall.

Each compound was assayed on Mycobacterium tuberculosis (assay: Cornell - Phenotypic assay to identify agents that inhibit growth of Mycobacterium tuberculosis). Conditions: 10 mM as filed; unlikely as a test dose.
Format: functional
Set-up: scale not given: direction of the effect not stated beside the values

With `O=C(O)c1ccnc2c(Br)cccc12` as the compound, how does the “Percent Effect” value read?
The value was 13.48%.

With `CC(C)c1cc(C(=O)O)nc2[nH]c(=O)[nH]c(=O)c12` as the compound, how does the “Percent Effect” value read?
Its value is 12.95%.

Which “Percent Effect” value does the source give for `CN(C)c1cc(C2CCCN(C(=O)c3noc4c3CCCC4)C2)ccn1` (configuration not stated) here?
Its value is 38.49%.

With `Cc1[nH]/c(=N/C(=O)Cn2nc(N3CCOCC3)ccc2=O)sc1C` as the compound, how does the “Percent Effect” value read?
Its value is -3.782%.

`CC(C)N1CC2(CCCN(c3ccccn3)C2)CCC1=O` (configuration not stated) was tested. Which “Percent Effect” value did it give?
Its value is 8.106%.

`O=C(O)[C@@H]1CN(C(=O)CCCc2ccc(F)cc2)C[C@H]1C1CC1` was tested. Which “Percent Effect” value did it give?
The value was -11.2%.

For `Cc1cc(C)nc(N2CCc3ccc(OC(F)F)cc3C2)n1`, which “Percent Effect” value is on record?
Its value is 108.4%.

`CCn1cnnc1CNC(=O)c1cc(Cl)ccc1I` was tested. Which “Percent Effect” value did it give?
Its value is 10.82%.

With `CN1C(=O)C2(CC(=O)Nc3[nH]ncc32)c2cc(F)ccc21` (configuration not stated) as the compound, how does the “Percent Effect” value read?
Its value is 1.042%.

With `COC1CCN(C(=O)Cn2ccc3ccccc32)CC1` as the compound, how does the “Percent Effect” value read?
The value was 2.586%.

With `Fc1ccc(C(NCc2nnc(-c3ccco3)o2)C2CCC2)cc1` (configuration not stated) as the compound, how does the “Percent Effect” value read?
The value was 56.57%.

`Cc1noc(C(C)N2CCN(CC(=O)N3CCOCC3)CC2)n1` (configuration not stated) was tested. Which “Percent Effect” value did it give?
The value was -22.01%.

How did the “Percent Effect” value turn out when `COc1ccc(NC(=O)CNc2ccc(Br)cc2F)cc1` was run?
The value was 107.2%.

`Cc1cccc(CN2CCC3(CCN(c4ncccn4)C3)C2=O)c1` (configuration not stated) was tested. Which “Percent Effect” value did it give?
Its value is 5.151%.

With `Cc1nn(C)c(C)c1-c1ccc(=O)n(C(C)C(=O)NC2CC2)n1` (configuration not stated) as the compound, how does the “Percent Effect” value read?
The value was 11.69%.

For `CC(C)(C)c1ncc(C(=O)NCCNC(=O)c2cccs2)s1`, which “Percent Effect” value is on record?
Its value is -14.14%.

With `Cc1nc(-c2cc(C(=O)NC(C)(C(=O)O)C(C)C)co2)cs1` (configuration not stated) as the compound, how does the “Percent Effect” value read?
Its value is 45.67%.

With `CCn1nccc1CN(C)c1[nH]cnc2nc(C)nc1-2` as the compound, how does the “Percent Effect” value read?
Its value is 1.62%.

For `O=C(Cc1ccccc1)NCc1ccc(-c2ccccc2C(=O)O)cn1`, which “Percent Effect” value is on record?
The value was 48.74%.

Which “Percent Effect” value does the source give for `CCn1ccc(-c2cc(NCCCOc3ccccc3C)nc(C)n2)n1` here?
The value was 93.67%.

For `CN1C[C@@H](C(=O)NC2CC2)[C@@]2(COc3ccc(F)cc3C2=O)C1`, which “Percent Effect” value is on record?
Its value is -27.17%.

Which “Percent Effect” value does the source give for `CCOCC1CN(S(=O)(=O)Cc2ccccc2)Cc2nccn2C1` (configuration not stated) here?
Its value is 3.802%.

For `N#Cc1ccc(N2CCC3(CCC(=O)N3CCN3CCCC3)CC2)nc1.O=C(O)C(F)(F)F.O=C(O)C(F)(F)F`, which “Percent Effect” value is on record?
Its value is 3.156%.

Which “Percent Effect” value does the source give for `CC(C)c1nn(C)c(N(C)C)c1CNCC(O)c1ccccc1` (configuration not stated) here?
Its value is 39.56%.

`O=C(CNc1cc(-n2cnnn2)ccc1F)Nc1ccccc1Cl` was tested. Which “Percent Effect” value did it give?
Its value is 96.42%.

Which “Percent Effect” value does the source give for `N#CCCN(CCC#N)C(=O)CN1CCCC1Cc1cccc(F)c1` (configuration not stated) here?
Its value is 5.513%.

Which “Percent Effect” value does the source give for `COc1cccc(C(=O)Nc2n[nH]c(C3CCCO3)n2)c1` (configuration not stated) here?
The value was 12.47%.
